According to ChEMBL document CHEMBL3988442, “University of Dundee, Small-Polar-MMV Screening Library” (2021):
Out of some 69,000 compounds screened, about 10 (0.01%) showed an effect of 50% or more. This excerpt belongs to a sample that is enriched for strong results.

molecular target: ClpP1P2 (Mycobacterium tuberculosis (strain ATCC 25618 / H37Rv)) (UniProt P9WPC5+P9WPC3); test: in vitro assay to detect presence of AMC directly proportional to the activity of ClpP1P2. GHDDI collaboration.; assay type: functional; parameters: scale not given: direction of the effect not stated beside the values; settings: 50 µM

| Compound | Percent Effect [%] |
| --- | --- |
| Cc1cccc(CN2C(=O)CC[C@H]3[C@@H]2CCN3CC(=O)N(C)C)n1 | 2.64 |
| O=C1CC[C@H]2[C@H](CCN2C(=O)C2CCOC2)N1Cc1ccncc1 (some centres undefined) | 0.241 |
| O=C(c1ccnnc1)N1CCN2C[C@H](OCc3ccccn3)C[C@H]2C1 | 0.376 |
| Cc1cccc(CN2C[C@@H]3CN(C(=O)c4ccsc4)C[C@@H]3C2=O)c1 | 5.73 |
| C[C@H]1C[C@H]2CN(C(=O)CCOc3ccccc3)CC[C@H]2O1 | 5.83 |
| O=C(O)[C@@]12CN(c3cnccn3)C[C@@H]1CN(C1CCOCC1)C2 | -12.3 |
| Cc1ncccc1NC(=O)[C@H]1C[C@@H]2CCN(Cc3ccsc3)C[C@H]2O1 | -3.15 |
| CN(C)CCN1CCO[C@H]2CN(Cc3ccccn3)C[C@H]21 | 1.87 |
| O=C(c1ccoc1)N1CC[C@@H]2O[C@@H](COCCN3CCCC3)CC[C@@H]21 | 8.08 |
| Cc1ncsc1CN1C[C@@H](OCC(=O)N(C)C)[C@H]2OCCC[C@H]21 | -2.89 |
| Cc1ccc([C@]2(O)CC[C@H]3CN(Cc4ccncc4)C[C@H]32)nc1 | 23.9 |
| Cc1ccc(C(=O)N2CC[C@@H]3[C@H]2CCC(=O)N3CCN(C)C)cn1 | 15.8 |
| CN(Cc1ccco1)[C@@H]1CN(Cc2cccnc2)C[C@@H]2CCCO[C@@H]21 | 6.33 |
| O=C(Nc1cnccn1)[C@@H]1CCO[C@@H]2CCN(Cc3ccsc3)C[C@@H]21 | -0.52 |
| Cc1noc([C@H]2CC[C@@H]3[C@@H](CCN3S(=O)(=O)C3CC3)O2)n1 | 16.5 |
| CCCS(=O)(=O)N1C[C@@H]2CN(Cc3ccoc3)CCO[C@@H]2C1 | 2.92 |
| Cc1cccc(CN2CCCC[C@H]3CN(c4ncccn4)C[C@H]32)c1 | 3.15 |
| O=C(CN1C[C@H]2CC[C@@H]1CN(Cc1ccccn1)C2)Nc1ccccc1 | -28.1 |
| CCN1CCO[C@@H]2CN(S(=O)(=O)c3cccs3)CC[C@@H]2C1 | 1.3 |
| COc1cccc(CN2CCCCCC2c2cccs2)c1O (centres undefined) | -21.7 |
| COc1cc(CN2CCCCCC2c2cccs2)cc(OC)c1OC (centres undefined) | 1.65 |
| O=C(C[C@H]1[C@H]2CN(Cc3ccc(F)cc3)C[C@@H]12)N1CCCC1 | -10.3 |
| CCN(Cc1nc2c(cnn2C)c(=O)[nH]1)Cc1ccco1 | 7.15 |
| CN1C[C@@H](F)[C@@H](OCc2nc3ccc(C#N)cc3[nH]2)C1 | -10.4 |
| NS(=O)(=O)N1CCc2ccc(NC(=O)Cc3ccc(F)cc3)cc21 | 70.3 |

| Compound | Percent Effect [%] |
| --- | --- |
| Cc1cccc(COC[C@@]23CCC[C@@H]2CN(S(=O)(=O)N(C)C)C3)n1 | -4.08 |
| O=C([C@H]1COC[C@H]2CN(Cc3ccco3)C[C@H]21)N1CCCO1 | 3.57 |
| CCN(Cc1ccccc1)Cc1nc2c(cnn2C)c(=O)[nH]1 | -16.6 |
| Cc1ccc(CN2C[C@@H]3CCN(Cc4cccnc4)C(=O)[C@H]3C2)s1 | 13.6 |
| c1ccc(CO[C@H]2C[C@@H]3CN(Cc4cncnc4)C[C@@H]3C2)cc1 | -9.01 |
| COCCN1C[C@@H]2CN(Cc3cccc(F)c3)CCC[C@]2(C(=O)O)C1 | -13.3 |
| CN1C[C@H]2C[C@H](C(=O)Nc3cccnc3)[C@@H](C1)O2 | -5.71 |
| COCCN1C[C@H]2CC[C@@H]1CN(C(=O)c1ccc(Cl)cc1)C2 | 2.81 |
| CN(C)C(=O)[C@@H]1C[C@@H]2CCN(Cc3ccncc3)C[C@@H]2O1 | 7.41 |
| CC(=O)N1CCC(c2cncc(N3CCC(O)C3)n2)CC1 (centres undefined) | -28.1 |
| Cc1cccc(CN2C(=O)CO[C@@H]3CN(C4CCOCC4)C[C@H]32)c1 | -8.98 |
| CC1=N[C@@]2(CC[C@@H]3CN(Cc4cccc(Cl)c4)C[C@@H]32)C(=O)N1CC1CC1 | 3.49 |
| O=C(NC[C@]12COC[C@H]1CN(Cc1nccs1)C2)c1cscn1 | 2.68 |
| NC(=O)c1cc2c(nc1N1C[C@H]3OC(=O)N(C4CCCC4)[C@H]3C1)CCC2 | 3.22 |
| CC1=CC[C@@H]2CN(C(=O)c3ccc(-c4nc[nH]n4)cc3)C[C@@H]2C1 | -12.9 |
| CNC(=O)[C@@]12CCO[C@@H]1CCN(Cc1ccc3c(c1)OCO3)C2 | 14.7 |
| Cc1ncsc1CN1CC[C@H]2OCC[C@@]2(C(=O)NCC2CC2)C1 | 8.1 |
| Cc1ccccc1CN1C[C@@H](C(=O)N2CCCCO2)C[C@H]2OCC[C@H]21 | -6.2 |
| CCC(=O)N1C[C@@H]2CCN(c3cnccn3)C[C@@H]2C1 | 27.9 |
| Cc1nc(NCC2CC2)nc2c1COCC21CCN(C(=O)NC(C)C)C1 (centres undefined) | 6.34 |
| O=C(NCC1CCOCC1)[C@H]1C[C@@H]2CCN(c3nncs3)C[C@@H]2O1 | -12.4 |
| Cc1cc2cc(C(=O)N3CCN(CCO)[C@@H]4CS(=O)(=O)C[C@@H]43)ccc2o1 | -4.08 |
| Cc1noc([C@@]23CCO[C@@H]2CCN(C(=O)c2c(C)noc2C)C3)n1 | -20.2 |
| CN(C)C[C@H]1OC[C@@H]2CCN(S(=O)(=O)c3cccs3)C[C@@H]21 | -1.92 |
| CN(C)CCN1C[C@@H]2OCCN(Cc3cnn(C)c3)[C@@H]2C1 | 12 |

| Compound | Percent Effect [%] |
| --- | --- |
| Cc1nc(-c2ccc(CC(=O)N3CCN(C(=O)C(C)C)CC3)cc2)cs1 | 88.4 |
| Cc1ccc(CN2CCO[C@@H]3C[C@@H](C(=O)NC(C)C)C[C@H]32)o1 | -8.36 |
| NS(=O)(=O)N1CCc2ccc(NC(=O)CC(F)(F)F)cc21 | -1.98 |
| CN(C)S(=O)(=O)N1CCO[C@H]2[C@H](Oc3cccnc3)CC[C@@H]21 | -10.1 |
| CCC1=N[C@@]2(CC[C@@H]3CN(S(=O)(=O)CC)C[C@@H]32)C(=O)N1CC | -9.65 |
| CCS(=O)(=O)N1CC[C@@H]2[C@H](COCC3CC3)CN(C)C(=O)[C@@H]2CC1 | -4.29 |
| COCCC(=O)N1CCC2(COCc3c(C)nc(NCC4CC4)nc32)C1 (centres undefined) | 11.8 |
| CC(C)CN1C(=O)CC[C@H]2CN(Cc3ncc[nH]3)CC[C@H]21 | -3.16 |
| Cc1nc(-c2ccc(CC(=O)N3CCNC(=O)C3)cc2)cs1 | -0.00295 |
| NCC1Cc2cc(Oc3cc(F)c(CN4CCCC4)c(F)c3)ccc2O1 (centres undefined) | 72.6 |
| O=C([C@H]1C[C@H]2OCC[C@H]2N(CC2CCOCC2)C1)N1CCCCO1 | -11.4 |
| Cc1ccc2[nH]c(CO[C@H]3CN(c4ccc(C#N)cn4)C[C@H]3F)nc2c1 | 78.4 |
| c1cncc(COCC2CC[C@H]3[C@H]2OCCN3Cc2ccoc2)c1 (some centres undefined) | 3.35 |
| O=C(c1cccnc1)N1C[C@@H]2OCCN(CCN3CCCC3)[C@@H]2C1 | 4.78 |
| Cc1cccc(CN2CC[C@H]3C[C@H](C)O[C@@H]3C2)n1 | -3.13 |
| CC(=O)N1CC[C@H]2CC(=O)N(C3CCCCC3)CC[C@H]2C1 | -8.93 |
| CCc1ccc(CN2C[C@@H]3COC[C@H](NS(C)(=O)=O)[C@@H]3C2)o1 | -9.73 |
| O=C(NC[C@H]1C[C@@H]2CCN1C[C@@H]2CN1CCCCC1)c1ccco1 | -12.3 |
| O=C(c1ncccn1)N1C[C@@H]2CC[C@H](Oc3cccc(F)c3)[C@@H]2C1 | -9.72 |
| CCNC(=O)N1C[C@@H]2OCC(=O)N(CC3CCCCC3)[C@@H]2C1 | 5.8 |
| COc1ncccc1CN1C[C@@H]2COC[C@]2(COCC2CC2)C1 | -9.86 |
| CN(C)S(=O)(=O)N1C[C@@H](OCc2ccccn2)[C@H]2OCCC[C@H]21 | 14.2 |
| Cc1cnc(N2C[C@@H]3[C@@H](C(=O)NC(C)C)CCS(=O)(=O)[C@@H]3C2)nc1 | 8.69 |
| COc1ccc(CN2C[C@H]3C[C@H](C(=O)Nc4cccnc4)[C@@H](C2)O3)cc1 | 7.77 |
| COCCN1CC[C@H]2CN(Cc3ccc(C)s3)C[C@@H]2C1=O | -2.27 |

| Compound | Percent Effect [%] |
| --- | --- |
| CC(C)NC(=O)[C@H]1C[C@@H]2[C@@H](C1)OCCN2Cc1nccs1 | -14.4 |
| Cc1cc(CN2C[C@@H]3CCCO[C@@H]3[C@H](Nc3ccccn3)C2)no1 | -4.49 |
| Cc1ccc2[nH]c(CO[C@H]3CN(C(=O)C4CC4)C[C@H]3F)nc2c1 | -1.53 |
| Cn1ccnc1C(=O)NC[C@H]1OC[C@@H]2CCN(S(C)(=O)=O)C[C@@H]21 | 12.7 |
| COCC(=O)N1CC[C@H]2OCC[C@@]2(c2nc(C)no2)C1 | -7.69 |
| COCCN1C[C@H]2CN(C(=O)NC(C)C)CCN2C1=O | -7.02 |
| CCS(=O)(=O)N1CCC[C@]2(C(=O)N(C)C)CN(c3ncccn3)C[C@@H]2C1 | 5.41 |
| Cc1noc([C@@H]2C[C@H]3CN(Cc4ccc5c(c4)OCO5)C[C@H]3O2)n1 | 2.95 |
| O=C(CCC(F)(F)F)N1CCN(Cc2ccncc2)[C@@H]2CS(=O)(=O)C[C@@H]21 | -11.9 |
| CC(C)CN1C[C@H]2N(c3ncccn3)CCC[C@@]2(C(=O)NCC2CC2)C1 | -20.2 |
| CN(C)C[C@]12COC[C@H]1CN(C(=O)Cc1ccc3c(c1)OCO3)C2 | 7.79 |
| Cc1noc([C@H]2COC[C@H]3CN(C(=O)Cc4cccs4)C[C@H]32)n1 | -9.33 |
| CCSCCNC(=O)c1ccc(S(=O)(=O)N2C[C@@H]3C[C@H]2CN3)cc1 | 9.91 |
| O[C@@H]1C[C@@](CNCC2CCCC2)(COc2cccnc2)C[C@@H]1O | -0.271 |
| COCCN1C[C@@H]2[C@@H](OC)CCN(S(=O)(=O)c3cccnc3)[C@@H]2C1 | -10.6 |
| Cc1ccoc1C(=O)N1C[C@@H](OCC2CCOCC2)[C@H]2OCCC[C@H]21 | -0.469 |
| CC(=O)N1[C@H](Cn2cncn2)C[C@@H]2CN(Cc3ccccn3)CC[C@@H]21 | -7.75 |
| CN(C)C(=O)CO[C@H]1CN(Cc2ccoc2)[C@@H]2COC[C@H]12 | -6.93 |
| CC(C)OC(=O)N1C[C@H]2CC[C@@H]1CN(C(=O)c1ccccc1)C2 | -3.47 |
| Cc1nc(CN2C(=O)CC[C@@H]3[C@H]2CCN3C(=O)c2ccccn2)cs1 | 2.69 |
| CN(C)CCN1CCO[C@H]2CN(Cc3cnn(C)c3)C[C@H]21 | -9.41 |
| CC(=O)N1CCC(N2CCN3C(=O)N(c4ccccc4)C[C@H]3C2)CC1 | -1.27 |
| COCC(=O)N1CCC[C@]2(C(=O)N(C)C)CN(c3ccccn3)C[C@@H]2C1 | -0.178 |
| CC(C)N1C[C@@H]2CN(C(=O)NCc3ccccc3)CCC[C@]2(C(=O)O)C1 | -0.327 |
